Consider 45 sequences from the supplement of paper PMC11417369.

The full ranking holds about 25,000 sequences; the median of “ln(normalized median fluorescence intensity)” is about 7.1, and the highest 2% start at about 10. The sample holds the highest values, similar sequences and a random draw of the others, so the mix is not that of the screen.

This experiment concerns PfSIP2 AP2 domain 1 (GST-tagged). Put plainly: gcPBM binding intensity (ln(normalized median fluorescence intensity)); higher = stronger DNA binding. Put shortly:
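GST-fused DNA-binding domains of P. falciparum, expressed in E. coli, were applied at about 25 μg on average for 1 h to an Agilent 4 × 180k array of primer-extended double-stranded 36-bp intergenic genomic probes and negative controls. Binding intensity is the highest Masliner-normalised natural-log median intensity across replicate spots of either probe orientation, measured with Alexa488 anti-GST antibody and a 488 nm scan.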
In the case of “CACCCACACCAACACACACACATATATATATATATA [CACACA_site362]”, the “gcPBM binding intensity (ln)” value came out at 9.74. In the case of “TATGTATTTTTATGCACACATGCGTGGCTTATATAA [CACACA_site387]” it was 7.39; in that of “GATATATAAATAGATACACACATACATACATACATA [CACACA_site6260]”, 7.18; in that of “ACAAGCTTTCATAAGGTGCAATGATTTAACAAAAAA [GTGCAC_site9726]”, 10.1. The result for TCATAAATATAAAGTGTGCACTTGAATAATATGTAT reads 9.52. In the case of “TTTTATTTCTTTGCACCATTTTAAATACAAACAAAT [CACACA_negctrl_site1553]” it was 10.7; in that of “CATACATTATAAGATACATGCATATATCTGAACATA [TGCATGCA_site797]”, 7.02.

Turning to “ATTTAAAAAAGAAAGGTGCATTTCAATAATGTAAAA [GTGCAC_site9585]”, the “gcPBM binding intensity (ln)” value was 11. As to “ATGAATATAATGAAGTGTACATAAAAATAATAAATA [XGTACX_site2481]”, the “gcPBM binding intensity (ln)” value came out at 7.11. The result for “ATGGAATATTTCATGATTTTTTTAATTTTTTTATTG [XGTACX_negctrl_site55]” reads 6.6; that for “TGATGATATAAAAACACACACATATAACATAATACT [CACACA_site6687]”, 7.04.

Consider “ATGCGTTAATCTATATATATTATGTATAGATTTTCA [CACACA_negctrl_site1650]”, for which the “gcPBM binding intensity (ln)” value turned out to be 6.81. The result for “TTTTGTTTATTATGATTCAAAATGATTTTATCTTTG [TGCATGCA_negctrl_site425]” reads 6.71.

In the case of TATTTTTATTATATGGTGCATATATACATACATATA, the “gcPBM binding intensity (ln)” value stood at 10.4. The result for “TTTATAAAATATCTTTCACACATTACTATGTATTAT [CACACA_site5148]” reads 6.83; that for “GAAAAATTTTTATATGTGCACATGTTATATATAATT [GTGCAC_site9742]”, 8.64; that for “ATTATTTTGTTTATTACATGCAGGTGTATATTACAG [TGCATGCA_site723]”, 7.2. In the case of “AATTTAATATAATGCACACATAAAAAAAAATTCAAA [CACACA_site2062]” it was 7.16. Consider “CAGGGCAGGGGGAAGGGTACACATAAAAGAAAATAA [XGTACX_site172]”, for which the “gcPBM binding intensity (ln)” value is 8.34. The result for CTTTTTATTTAGGAGGTGCATGTAATACGGAACATA reads 10.9; that for “GCATATGATGAGCATATAATCATAAGAAAAAAAAAA [CACACA_negctrl_site701]”, 6.72. The result for AAATATTATAAAAAGGTGCATTTTTATTATATGAGT reads 11; that for “AACAACAACTAATATGCACACATTTAAAAACAAAAT [CACACA_site2440]”, 7.5.

Take “AAAAATAAATATACATGTACATAATAATAATATATA [XGTACX_site8359]”: the “gcPBM binding intensity (ln)” value came to 6.97. In the case of “AAAGAACAAATAAAACATAAAATAATATATATAGAT [CACACA_negctrl_site1764]” it was 7.02; in that of “TGTAGAAATGGGTGCACACACATATATAATATATAT [CACACA_site2507]”, 12.3; in that of “TAAATCAAAATAATTTAACACACAATTTTAATACTG [CACACA_site8744]”, 6.67.

For “GATAAAATCACTGGTGCATGTAGATATATAATATTA [TGCATGCA_site589]”, the “gcPBM binding intensity (ln)” value was 10.5.

Take “ATTAAATGCACATATACACACACCCAATTTTAAGTT [CACACA_site3049]”: the “gcPBM binding intensity (ln)” value is 7.4. With “TTAACGCTTATTTTTTGTACTTATTTTATTTTAAAT [XGTACX_site3977]”, the “gcPBM binding intensity (ln)” value was found to be 7.22. In the case of “CACGTGAAAATACAAGCATGCAAGCTTTTTTTTTCT [TGCATGCA_site642]” it was 6.53.

For “AAAATTTATATAGGCACACAAATAAATTAATACATA [CACACA_site1418]”, the “gcPBM binding intensity (ln)” value is 6.76. In the case of “TCCATCCACATATATGTACACACATATATATATATA [CACACA_site8970]” it was 9.43. In the case of “GCACATTTTTTTATCACACATATAATTACAATATAA [CACACA_site5585]” it was 7.74; in that of “ATATATAATAATTGTAGTACAATTAATAAATAAAAT [XGTACX_site3840]”, 7.08. In the case of “TTATAATTTTAATGTGCACACAATTAAAATATTATA [CACACA_site5172]” it was 9.21; in that of “TAAGAAATAAATAGTACACACATAGACACCCACCGA [CACACA_site1516]”, 7.3; in that of “TAAGAATTGAAAAAATGTACACAATATAAAATTGAA [XGTACX_site698]”, 6.88.

For the sequence “TTTATTAATAAAAAGGTGCAATCAGGAAAAATTATC [GTGCAC_site9626]”, the “gcPBM binding intensity (ln)” value was 10.8. The result for “TATCCCCTTGTCCATATTAATTGTGACATCATATAT [XGTACX_negctrl_site9]” reads 7.09; that for “TACAAATATATATGCACACACATATACATACAGATA [CACACA_site5238]”, 7.27; that for “TTTATTTTTAACAGTGCACACATAACTTAATTATAT [CACACA_site8681]”, 10.5. As for “AAAAAGGAAATAATAACACACATTAATAATTATAAA [CACACA_site3401]”, the “gcPBM binding intensity (ln)” value is 6.67. In the case of CGATTTTTTAAGTTTGTGCACTTAAAAACTATAACA it was 9.78; in that of “AGATATTATAATTAATGTACAAAAAGAAAAAATAGA [XGTACX_site8964]”, 7.04.
